Measurements published in ChEMBL document CHEMBL3988442, “University of Dundee, Small-Polar-MMV Screening Library” (2021).
The campaign covered roughly 69,000 compounds. About 950 (1.4%) showed an effect of 50% or more. The full list was thinned out, with strong results kept by preference.

Tested on: Mycobacterium tuberculosis
Assay: Cornell M. t heat shock assay; note: in the data most compounds retested in dose-response had high values
Assay type: functional, organism-based
Parameters: dose or concentration left out as unconfirmed

| Structure (SMILES) | Percent Effect |
| --- | --- |
| CCc1cc(N(C)Cc2[nH]nc3c2CCC3)nc(N2CCOCC2)n1 | -16.74% |
| Cl.O=C(CCC1CCCC1)N1CCCC(c2ncc3c(n2)CCNC3)C1 (stereo unspecified) | -5.492% |
| CCCc1cncnc1N1CCC(NCc2cc3ccccc3[nH]2)CC1 | 103.5% |
| CC(C)Cc1cc(NC(=O)c2ccncc2)n(C)n1 | 18.34% |
| CC(C)CN1C(=O)C2(CCN(Cc3cccs3)C2)c2ccccc21.O=C(O)C(F)(F)F (stereo unspecified) | 9.511% |
| CCC[C@]12CN3C[C@](CCC)(CN(C1)C3c1[nH]c(=O)[nH]c(=O)c1C)C2=O (stereo partly specified) | -14.28% |
| Cc1cnc(N2Cc3nccn3CC(Cn3ncccc3=O)C2)nc1.O=C(O)C(F)(F)F (stereo unspecified) | -35.14% |
| O=C(O)C(F)(F)F.O=C(O)C(F)(F)F.c1cnc(N2CC3(CCN(Cc4cccnc4)C3)C2)nc1 | -26.88% |
| O=C(NCc1ccccn1)c1cncc(C2CCCN2)n1 (stereo unspecified) | 2.609% |
| O=C1C(CS(=O)(=O)Nc2ccccc2)=NC(=O)n2cccc21 | -27.85% |
| CN(Cc1ncc(-c2ccccc2)o1)CC1CCCN1c1cccnn1 (stereo unspecified) | 0.462% |
| Cc1cc(C(F)(F)F)nc(CCNC(C)Cn2cncn2)n1 (stereo unspecified) | 16.73% |
| Cc1ccsc1C(=O)N1CC[C@@H](N(C)C)[C@@H]1Cc1cnn(C)c1.O=C(O)C(F)(F)F | -5.648% |
| CC(NC(=O)NCCCN1CCCCCC1)c1nncn1C (stereo unspecified) | 12.17% |
| CCn1ccnc1CN1CCN(c2cc(C)nc(C3CCCN3)c2)CC1.Cl (stereo unspecified) | -8.62% |
| COCCN(C)c1ccc(NCc2ccsc2)nc1 | 90.49% |
| CCc1nnc2n1CCN(Cc1ncc(-c3ccc(F)cc3)o1)C2 | -9.541% |
| CCOCC(=O)Nc1nccn1Cc1ccc(Br)cc1 | 106.8% |
| O=C(NCCn1ccnc1)c1cccc(Br)c1 | 24.48% |
| c1csc(CCNc2nc(-c3ccncc3)nc3c2CCNCC3)c1 | 10.45% |
| CCN1CCC2(CC1)CC(NC(=O)c1c[nH]cn1)c1ccccc1O2 (stereo unspecified) | 11.74% |

| Structure (SMILES) | Percent Effect |
| --- | --- |
| CCn1c(CN(C)Cc2cnc(C)s2)nc2c(F)cccc21 | -32.12% |
| CCC1=N[C@@]2(CC[C@@H]3CN(Cc4ccc(F)cc4)C[C@@H]32)C(=O)N1C.O=C(O)C(F)(F)F | 6.299% |
| CCn1ncnc1CN(C/C=C/c1ccccc1)CCOC | -13.31% |
| O=C1NCC2(CCCN(C(=O)CCn3cnc4ccccc43)CC2)O1 (stereo unspecified) | -31.86% |
| CC(C)Oc1cccc(CN2CCC(c3n[nH]c4ncccc34)CC2)c1 | -24.22% |
| COc1cc(N2C[C@H](C(=O)NCC3CC3)[C@@H]3CCO[C@@H]3C2)ncn1.O=C(O)C(F)(F)F | -37.92% |
| O=C(O)C(F)(F)F.O=C(c1ccco1)N1CC[C@@H]2O[C@@H](COCCN3CCCC3)CC[C@@H]21 | -12.96% |
| Cc1nnc(SCc2ccccn2)s1 | 4.26% |
| CC[C@H]1CN2CC[C@H]1C[C@@H]2CNCc1ccc(OC(F)(F)F)cc1 | 100.5% |
| c1ccc(-c2cc(CN3C[C@@H]4CC[C@H](C3)N(CC3CC3)C4)on2)cc1 | 99.84% |
| CCOCC1CN(Cc2ccoc2)Cc2nn(C)cc21.O=C(O)C(F)(F)F (stereo unspecified) | -18.76% |
| COc1c(CNCc2ccc(C(=O)N3CCCC3)cc2)c(C)nn1C.Cl | -14.26% |
| CCOc1ccc2nc(CN3CCC(CN)C3)ccc2c1 (stereo unspecified) | 106.9% |
| Cn1nc(CNC(=O)c2ccc(OC(F)(F)F)cc2)c2c1CCOC2 | -19.12% |
| COc1cc(C)sc1C(=O)NCCNc1ccccc1 | 57.16% |
| CCn1ccnc1CN1CCN(CCC(=O)NC2CCCCC2)CC1 | 24.85% |
| Cc1noc(C)c1CCC(=O)N1CCN(CCn2cccn2)CC1 | -5.618% |
| Cc1ccc2nc(CN(C)Cc3[nH]nc4c3CCC4)[nH]c2c1C | 98.38% |
| Fc1cccc(CN2CCC(c3n[nH]c4ncccc34)CC2)c1F | -15.12% |
| CCCNC(=O)Cn1c(C)nn(C(C)(C)C)c1=O | 11.09% |
| CCN(Cc1cccc2c1OCO2)CC1CCCO1 (stereo unspecified) | -23.06% |

| Structure (SMILES) | Percent Effect |
| --- | --- |
| c1ccc(Oc2cccc(OC34CCCN(CC3)C4)c2)cc1 (stereo unspecified) | 91.1% |
| COc1ccc(Oc2ncccc2C(F)(F)F)cc1CN1CCCC1 | 7.068% |
| O=C(NCc1ccccn1)[C@@H]1CCO[C@@H]2CCN(Cc3ccoc3)C[C@H]21.O=C(O)C(F)(F)F.O=C(O)C(F)(F)F | 8.703% |
| COc1ccccc1C(=O)N1CC(=O)N(Cc2ccco2)CC(O)C1 (stereo unspecified) | 54.55% |
| Cl.O=C(c1cccnc1)N1CCC2(CC1)CNc1c(F)cccc12 | 4.233% |
| Cc1cc(C)n(C2CCN(Cc3nc4ccccc4n3C)CC2)n1 | -15.39% |
| Cc1nnc([C@@]23CCO[C@@H]2CCN(S(=O)(=O)c2cccnc2)C3)o1 | 18.46% |
| O=C1CCNc2ncc(-c3ccc(Cl)cc3)cc2CN1C1CC1 | 53.07% |
| Cc1nc(CN2C[C@@H](CN3CCOCC3)[C@@H](CO)C2)c2ccccn12 | 1.211% |
| Cc1ccc(N2CCC(c3[nH]ncc3Cc3ccccc3)CC2)nn1 | 102.6% |
| CC(Cn1ccnc1)NCc1cc(Br)c2c(c1)OCO2.Cl (stereo unspecified) | -15.88% |
| CC1CCN(C(=O)C2(Cc3cc(C4CCOC4)no3)CCNCC2)CC1.Cl (stereo unspecified) | 3.404% |
| CN(C)Cc1cc(=O)n2c(n1)CN(CC1CC1)CCC2 | -15.16% |
| CCCc1nc(N2CCN(CC)CC2)c2c(n1)c(C)nn2CC | -31.53% |
| Cl.c1cnc2[nH]c(C3CCCNC3)c(CN3CCCOCC3)c2c1 (stereo unspecified) | -14.8% |
| CO[C@@H]1CCN(Cc2c(C)noc2C)[C@@H]2CN(Cc3cccnc3)C[C@@H]21.O=C(O)C(F)(F)F.O=C(O)C(F)(F)F.O=C(O)C(F)(F)F | 14.07% |
| C=Cc1ccc(CN2CCCC3(CNC(=O)c4ccccc4O3)C2)cc1 (stereo unspecified) | -6.668% |
| CCn1ncc(CN2CCc3c(nc(-c4cccnc4)[nH]c3=O)C2)c1C | -178.1% |
| CN1C(=O)CC(N(C)Cc2nc3ccccc3c(=O)[nH]2)C1=O (stereo unspecified) | 15.14% |
